The supplement of paper PMC6555819

Experiments:
Test in all cases: PBM binding z-score (relative to random genomic background probes); higher = stronger binding; sequences stand for … in GC…GCGATTGACAGCGTAGAATGAAGG
[1] = system: FXR:RXRa (NR concentration 270 nM, RXRa partner concentration 90 nM)
Summary of the method: (§1)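 For binding z-scores, the reference was random background probes on custom Agilent 4×180K protein-binding microarrays. These arrays were incubated 1 h with ligand-free nuclear receptor dimers in PBS pH 7.4, 2% milk, 0.02% Triton X-100, 1 mM DTT, 0.2 mg/mL BSA and 0.4 mg/ml salmon testes DNA. Fluorescence was scanned after antibody detection of each partner (one per run) and regression-normalized.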

[2] = system: LXRa:RXRa (NR concentration 270 nM, RXRa partner concentration 90 nM)
Summary of the method: as §1

[3] = system: LXRa homodimer (NR concentration 270 nM)
Summary of the method: as §1

[4] = system: LXRb:RXRa (NR concentration 270 nM, RXRa partner concentration 90 nM)
Summary of the method: as §1

[5] = system: LXRb homodimer (NR concentration 270 nM)
Summary of the method: as §1

[6] = system: PPARa:RXRa (NR concentration 270 nM, RXRa partner concentration 90 nM)
Summary of the method: as §1

[7] = system: PPARg:RXRa (NR concentration 180 nM, RXRa partner concentration 90 nM)
Summary of the method: as §1

[8] = system: PPARg:RXRa 270nM:90nM, anti-RXR (NR concentration 270 nM, RXRa partner concentration 90 nM)
Summary of the method: as §1

[9] = system: PPARg:RXRa 30nM:10nM, anti-RXR (NR concentration 30 nM, RXRa partner concentration 10 nM)
Summary of the method: as §1

[10] = system: PPARg:RXRa 90nM:30nM, anti-RXR (NR concentration 90 nM, RXRa partner concentration 30 nM)
Summary of the method: as §1

CCTGCTAGGTCATAGTCAGCTAATCTACAGTATG
PBM binding z-score [1]: 3.02
PBM binding z-score [2]: 2.11
PBM binding z-score [3]: 0.646
PBM binding z-score [4]: 1.7
PBM binding z-score [5]: 0.153
PBM binding z-score [6]: 3.12
PBM binding z-score [7]: 1.77
PBM binding z-score [8]: 2.14
PBM binding z-score [9]: 0.394
PBM binding z-score [10]: 1.32

ATATGTAGGTTAAGGGTCATTGAGGTTGGTTCGC
PBM binding z-score [1]: 5.02
PBM binding z-score [2]: 4.71
PBM binding z-score [3]: 3.01
PBM binding z-score [4]: 4.45
PBM binding z-score [5]: 1.6
PBM binding z-score [6]: 6.56
PBM binding z-score [7]: 11.9
PBM binding z-score [8]: 10
PBM binding z-score [9]: 10.5
PBM binding z-score [10]: 10.7

CCTCGGAGGACAACAGGAGGTCAGACCTGCCAGA
PBM binding z-score [1]: 0.836
PBM binding z-score [2]: 2.12
PBM binding z-score [3]: 2.37
PBM binding z-score [4]: 1.52
PBM binding z-score [5]: -0.492
PBM binding z-score [6]: 1.96
PBM binding z-score [7]: 0.605
PBM binding z-score [8]: 0.0936
PBM binding z-score [9]: -0.634
PBM binding z-score [10]: -0.359

CCTTACTGGTCACGAGGTTATAGCACGACGAGCG
PBM binding z-score [1]: 1.49
PBM binding z-score [2]: 1.46
PBM binding z-score [3]: 0.682
PBM binding z-score [4]: 1.36
PBM binding z-score [5]: 0.455
PBM binding z-score [6]: 2.04
PBM binding z-score [7]: 1.77
PBM binding z-score [8]: 1.97
PBM binding z-score [9]: -0.0752
PBM binding z-score [10]: 1.04

CCTACTGGGCCACGAAAGGTTATTGATTCAGTGA
PBM binding z-score [1]: 0.471
PBM binding z-score [2]: 1.28
PBM binding z-score [3]: 0.5
PBM binding z-score [4]: 1.1
PBM binding z-score [5]: -0.501
PBM binding z-score [6]: 2.58
PBM binding z-score [7]: 2.37
PBM binding z-score [8]: 2.81
PBM binding z-score [9]: 0.563
PBM binding z-score [10]: 1.69

AGACTGAGGTTACCAAAGATCAGGGAAACGCTTG
PBM binding z-score [1]: 1.67
PBM binding z-score [2]: 5.98
PBM binding z-score [3]: -0.277
PBM binding z-score [4]: 3
PBM binding z-score [5]: -0.462
PBM binding z-score [6]: 2.79
PBM binding z-score [7]: 1.29
PBM binding z-score [8]: 1.54
PBM binding z-score [9]: 0.351
PBM binding z-score [10]: 1.05

GATACAGGCTCAAGGCCAGAGTACGCGTATTGAT
PBM binding z-score [1]: -0.696
PBM binding z-score [2]: -0.88
PBM binding z-score [3]: -0.571
PBM binding z-score [4]: -1.04
PBM binding z-score [5]: -0.938
PBM binding z-score [6]: -0.602
PBM binding z-score [7]: 0.777
PBM binding z-score [8]: 0.34
PBM binding z-score [9]: -0.217
PBM binding z-score [10]: -0.0733

TTACCAAGGTGAGCTGTGGTCGTTGATCCAACTC
PBM binding z-score [1]: 0.0539
PBM binding z-score [2]: -0.153
PBM binding z-score [3]: -0.583
PBM binding z-score [4]: -0.347
PBM binding z-score [5]: -1.27
PBM binding z-score [6]: 0.301
PBM binding z-score [7]: -0.403
PBM binding z-score [8]: 0.0963
PBM binding z-score [9]: -0.507
PBM binding z-score [10]: 0.106

CGTCCAAGGTCAATGCTAGGTGAGTGAAAGCATT
PBM binding z-score [1]: 5.97
PBM binding z-score [2]: 4.36
PBM binding z-score [3]: 0.361
PBM binding z-score [4]: 3.28
PBM binding z-score [5]: 0.445
PBM binding z-score [6]: 4.69
PBM binding z-score [7]: 3.49
PBM binding z-score [8]: 4
PBM binding z-score [9]: 0.812
PBM binding z-score [10]: 2.99

TTACCAAGGTGCGCTGAGGTCGTTGATCCAACTC
PBM binding z-score [1]: 0.911
PBM binding z-score [2]: 0.599
PBM binding z-score [3]: 0.0298
PBM binding z-score [4]: 0.588
PBM binding z-score [5]: -0.404
PBM binding z-score [6]: 0.971
PBM binding z-score [7]: -0.397
PBM binding z-score [8]: -0.0544
PBM binding z-score [9]: -0.287
PBM binding z-score [10]: 0.0957

TCATATAGGTAAATGCTAGGTTAAAGTCCGATCT
PBM binding z-score [1]: 1.18
PBM binding z-score [2]: 1.82
PBM binding z-score [3]: 1.14
PBM binding z-score [4]: 1.05
PBM binding z-score [5]: 0.0487
PBM binding z-score [6]: 1.7
PBM binding z-score [7]: 0.987
PBM binding z-score [8]: 2.22
PBM binding z-score [9]: 3.48
PBM binding z-score [10]: 2.87

ATCGAGAGGTCGTGAGGTGAGTATACAGAAAGGC
PBM binding z-score [1]: 3.73
PBM binding z-score [2]: 2.94
PBM binding z-score [3]: 0.117
PBM binding z-score [4]: 2.25
PBM binding z-score [5]: 0.0713
PBM binding z-score [6]: 4.03
PBM binding z-score [7]: 2.75
PBM binding z-score [8]: 2.74
PBM binding z-score [9]: 0.76
PBM binding z-score [10]: 1.91

AGAACGAGGGCAATGAGGTGATAGCACGGGTGGC
PBM binding z-score [1]: 0.341
PBM binding z-score [2]: 0.494
PBM binding z-score [3]: -0.43
PBM binding z-score [4]: -0.215
PBM binding z-score [5]: -0.118
PBM binding z-score [6]: 1.72
PBM binding z-score [7]: 1.75
PBM binding z-score [8]: 1.46
PBM binding z-score [9]: -0.142
PBM binding z-score [10]: 0.347
